# Data published in PubChem BioAssay AID1159580 (chemical genetic matrix, 2015).
# Out of some 5,500 compounds screened, about 2,000 (36%) were called active. Inconclusive results (about 18%) are left out. This is one part of the list. A number with no mark means an inactive call. Cut-off read from the data, not from the text of the source: active = normalized growth mostly below about 0.91 (no sharp cut-off); inconclusive = no clear call, values can overlap the other calls; inactive = mostly above about 0.92.
# Assay: chemical genetic growth profiling, strain panel (AID 1159580);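 note: tested at 20 µM; growth read once vehicle control cultures reached saturation at 30 °C; 1 = growth at the plate median or of vehicle wells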
# Conditions: growth OD
smiles,measurement,setting,value
COc1ccc2oc3ccccc3c(=O)c2c1,normalized growth,"S. cerevisiae deletion strains, locus YJL187C, strain SWE1, stronger effect = lower value",0.834 (active)
same,normalized growth,"S. cerevisiae deletion strains, locus YJR043C, strain POL32, stronger effect = lower value",0.932
same,normalized growth,"S. cerevisiae deletion strains, locus YJR075W, strain HOC1, stronger effect = lower value",0.885
same,normalized growth,"S. cerevisiae deletion strains, locus YKL009W, strain mrt4, stronger effect = lower value",0.886
same,normalized growth,"S. cerevisiae deletion strains, locus YKL068W, stronger effect = lower value",0.949
same,normalized growth,"S. cerevisiae deletion strains, locus YKL085W, strain MDH1 (second series), stronger effect = lower value",0.914 (active)
same,normalized growth,"S. cerevisiae deletion strains, locus YKL085W, strain MDH1, stronger effect = lower value",0.914 (active)
same,normalized growth,"S. cerevisiae deletion strains, locus YKL160W, strain elf1, stronger effect = lower value",0.823 (active)
same,normalized growth,"S. cerevisiae deletion strains, locus YKL190W, strain CNB1, stronger effect = lower value",0.922
same,normalized growth,"S. cerevisiae deletion strains, locus YKR001C, strain vps1, stronger effect = lower value",0.526 (active)
same,normalized growth,"S. cerevisiae deletion strains, locus YKR026C, strain gcn3, stronger effect = lower value",0.927
same,normalized growth,"S. cerevisiae deletion strains, locus YKR091W, strain srl3, stronger effect = lower value",0.945
same,normalized growth,"S. cerevisiae deletion strains, locus YLL001W, strain dnm1, stronger effect = lower value",0.875 (active)
same,normalized growth,"S. cerevisiae deletion strains, locus YLL026W, stronger effect = lower value",0.879 (active)
same,normalized growth,"S. cerevisiae deletion strains, locus YLL041C, strain sdh2, stronger effect = lower value",0.937
same,normalized growth,"S. cerevisiae deletion strains, locus YLR027C, strain aat2, stronger effect = lower value",0.855 (active)
same,normalized growth,"S. cerevisiae deletion strains, locus YLR039C, strain RIC1, stronger effect = lower value",0.486 (active)
same,normalized growth,"S. cerevisiae deletion strains, locus YLR058C, strain SHM2, stronger effect = lower value",0.861 (active)
same,normalized growth,"S. cerevisiae deletion strains, locus YLR102C, strain apc9, stronger effect = lower value",0.907 (active)
same,normalized growth,"S. cerevisiae deletion strains, locus YLR221C, strain rsa3, stronger effect = lower value",0.821 (active)
same,normalized growth,"S. cerevisiae deletion strains, locus YLR258W, strain gsy2, stronger effect = lower value",0.871 (active)
same,normalized growth,"S. cerevisiae deletion strains, locus YLR262C, strain YPT6 (second series), stronger effect = lower value",0.597 (active)
same,normalized growth,"S. cerevisiae deletion strains, locus YLR262C, strain YPT6, stronger effect = lower value",0.577 (active)
same,normalized growth,"S. cerevisiae deletion strains, locus YLR268W, strain sec22, stronger effect = lower value",0.84 (active)
same,normalized growth,"S. cerevisiae deletion strains, locus YLR320W, strain mms22, stronger effect = lower value",0.464 (active)
same,normalized growth,"S. cerevisiae deletion strains, locus YLR330W, strain CHS5, stronger effect = lower value",0.854 (active)
same,normalized growth,"S. cerevisiae deletion strains, locus YLR342W, strain FKS1 (second series), stronger effect = lower value",0.945
same,normalized growth,"S. cerevisiae deletion strains, locus YLR342W, strain FKS1, stronger effect = lower value",0.952
same,normalized growth,"S. cerevisiae deletion strains, locus YLR357W, strain rsc2, stronger effect = lower value",1.09
same,normalized growth,"S. cerevisiae deletion strains, locus YLR370C, strain arc18, stronger effect = lower value",0.946
same,normalized growth,"S. cerevisiae deletion strains, locus YLR371W, strain rom2, stronger effect = lower value",0.7 (active)
same,normalized growth,"S. cerevisiae deletion strains, locus YLR384C, strain iki3, stronger effect = lower value",0.912 (active)
same,normalized growth,"S. cerevisiae deletion strains, locus YLR418C, strain cdc73, stronger effect = lower value",0.659 (active)
same,normalized growth,"S. cerevisiae deletion strains, locus YML016C, strain PPZ1, stronger effect = lower value",0.881 (active)
same,normalized growth,"S. cerevisiae deletion strains, locus YML032C, strain rad52, stronger effect = lower value",0.755 (active)
same,normalized growth,"S. cerevisiae deletion strains, locus YML120C, strain ndi1, stronger effect = lower value",0.742 (active)
same,normalized growth,"S. cerevisiae deletion strains, locus YML124C, strain tub3, stronger effect = lower value",0.902 (active)
same,normalized growth,"S. cerevisiae deletion strains, locus YMR058W, strain fet3, stronger effect = lower value",0.86 (active)
same,normalized growth,"S. cerevisiae deletion strains, locus YMR078C, strain ctf18, stronger effect = lower value",0.852 (active)
same,normalized growth,"S. cerevisiae deletion strains, locus YMR125W, strain sto1, stronger effect = lower value",0.713 (active)
same,normalized growth,"S. cerevisiae deletion strains, locus YMR129W, stronger effect = lower value",0.95
same,normalized growth,"S. cerevisiae deletion strains, locus YMR205C, strain PFK2, stronger effect = lower value",0.78 (active)
same,normalized growth,"S. cerevisiae deletion strains, locus YMR223W, strain ubp8, stronger effect = lower value",0.84 (active)
same,normalized growth,"S. cerevisiae deletion strains, locus YMR231W, strain pep5, stronger effect = lower value",0.915 (active)
same,normalized growth,"S. cerevisiae deletion strains, locus YMR307W, strain GAS1, stronger effect = lower value",0.845
same,normalized growth,"S. cerevisiae deletion strains, locus YNL067W, strain RPL9B, stronger effect = lower value",0.874
same,normalized growth,"S. cerevisiae deletion strains, locus YNL071W, strain lat1, stronger effect = lower value",0.421 (active)
same,normalized growth,"S. cerevisiae deletion strains, locus YNL128W, strain TEP1, stronger effect = lower value",0.815 (active)
same,normalized growth,"S. cerevisiae deletion strains, locus YNL209W, strain ssb2, stronger effect = lower value",0.934
same,normalized growth,"S. cerevisiae deletion strains, locus YNL233W, strain BNI4, stronger effect = lower value",0.81 (active)
same,normalized growth,"S. cerevisiae deletion strains, locus YNL248C, strain rpa49, stronger effect = lower value",0.397 (active)
same,normalized growth,"S. cerevisiae deletion strains, locus YNL250W, strain rad50, stronger effect = lower value",0.866 (active)
same,normalized growth,"S. cerevisiae deletion strains, locus YNL271C, strain bni1, stronger effect = lower value",0.874 (active)
same,normalized growth,"S. cerevisiae deletion strains, locus YNL298W, strain CLA4, stronger effect = lower value",0.869 (active)
same,normalized growth,"S. cerevisiae deletion strains, locus YNL307C, strain MCK1, stronger effect = lower value",0.569 (active)
same,normalized growth,"S. cerevisiae deletion strains, locus YNL322C, strain KRE1 (second series), stronger effect = lower value",0.992
same,normalized growth,"S. cerevisiae deletion strains, locus YNR049C, strain mso1, stronger effect = lower value",0.947
same,normalized growth,"S. cerevisiae deletion strains, locus YNR052C, strain pop2, stronger effect = lower value",0.874 (active)
same,normalized growth,"S. cerevisiae deletion strains, locus YOL012C, strain htz1",0.651
same,normalized growth,"S. cerevisiae deletion strains, locus YOL147C, strain pex11, stronger effect = lower value",0.906 (active)
same,normalized growth,"S. cerevisiae deletion strains, locus YOR001W, strain rrp6, stronger effect = lower value",0.825 (active)
same,normalized growth,"S. cerevisiae deletion strains, locus YOR061W, strain CKA2, stronger effect = lower value",0.886 (active)
same,normalized growth,"S. cerevisiae deletion strains, locus YOR069W, strain VPS5, stronger effect = lower value",0.918 (active)
same,normalized growth,"S. cerevisiae deletion strains, locus YOR070C, strain gyp1, stronger effect = lower value",0.859 (active)
same,normalized growth,"S. cerevisiae deletion strains, locus YOR080W, strain dia2, stronger effect = lower value",0.959
same,normalized growth,"S. cerevisiae deletion strains, locus YOR083W, strain WHI5, stronger effect = lower value",0.789 (active)
same,normalized growth,"S. cerevisiae deletion strains, locus YOR106W, strain vam3, stronger effect = lower value",0.817 (active)
same,normalized growth,"S. cerevisiae deletion strains, locus YOR136W, strain idh2, stronger effect = lower value",0.922
same,normalized growth,"S. cerevisiae deletion strains, locus YOR144C, strain elg1, stronger effect = lower value",0.904 (active)
same,normalized growth,"S. cerevisiae deletion strains, locus YOR184W, strain ser1, stronger effect = lower value",0.771 (active)
same,normalized growth,"S. cerevisiae deletion strains, locus YOR265W, strain rbl2, stronger effect = lower value",0.932
same,normalized growth,"S. cerevisiae deletion strains, locus YOR270C, strain vph1, stronger effect = lower value",0.528 (active)
same,normalized growth,"S. cerevisiae deletion strains, locus YOR290C, strain snf2, stronger effect = lower value",0.686 (active)
same,normalized growth,"S. cerevisiae deletion strains, locus YOR316C, strain cot1, stronger effect = lower value",0.903 (active)
same,normalized growth,"S. cerevisiae deletion strains, locus YPL051W, strain arl3, stronger effect = lower value",0.772 (active)
same,normalized growth,"S. cerevisiae deletion strains, locus YPL078C, strain atp4, stronger effect = lower value",0.773 (active)
same,normalized growth,"S. cerevisiae deletion strains, locus YPL106C, strain sse1, stronger effect = lower value",0.78 (active)
same,normalized growth,"S. cerevisiae deletion strains, locus YPL240C, strain hsp82, stronger effect = lower value",0.931
same,normalized growth,"S. cerevisiae deletion strains, locus YPL241C, strain CIN2, stronger effect = lower value",0.917 (active)
same,normalized growth,"S. cerevisiae deletion strains, locus YPR119W, strain clb2, stronger effect = lower value",0.907 (active)
same,normalized growth,"S. cerevisiae deletion strains, locus YPR141C, strain kar3, stronger effect = lower value",0.882 (active)
same,normalized growth,"S. cerevisiae deletion strains, locus YPR163C, strain tif3, stronger effect = lower value",0.756 (active)
same,normalized growth,"S. cerevisiae deletion strains, locus YPR167C, strain met16, stronger effect = lower value",0.925
same,normalized growth,"S. cerevisiae deletion strains, strain wtn01, stronger effect = lower value",0.87 (active)
same,normalized growth,"S. cerevisiae strains, strain wild type, stronger effect = lower value",0.874 (active)
